RORgamma inh: qHTS for inhibitors of ROR gamma transcriptional activity; Nuclear receptor ROR-gamma (Mus musculus), P51450; Potency, µM (top dose mostly 53.6 µM), for the others: at the highest dose activity change, negative = inhibition, usual class: inhibitors; Drosophila S2 Gal4-RORgamma UAS-luciferase reporter, 20 h; 5.4% of 310,000 active; note: % is set by controls: 0 for no effect and ±100 for the full control effect; nearly all actives have a fitted effect of over 60% in size
Target sequence (P51450 whole entry, looked up, the tested form may be a part): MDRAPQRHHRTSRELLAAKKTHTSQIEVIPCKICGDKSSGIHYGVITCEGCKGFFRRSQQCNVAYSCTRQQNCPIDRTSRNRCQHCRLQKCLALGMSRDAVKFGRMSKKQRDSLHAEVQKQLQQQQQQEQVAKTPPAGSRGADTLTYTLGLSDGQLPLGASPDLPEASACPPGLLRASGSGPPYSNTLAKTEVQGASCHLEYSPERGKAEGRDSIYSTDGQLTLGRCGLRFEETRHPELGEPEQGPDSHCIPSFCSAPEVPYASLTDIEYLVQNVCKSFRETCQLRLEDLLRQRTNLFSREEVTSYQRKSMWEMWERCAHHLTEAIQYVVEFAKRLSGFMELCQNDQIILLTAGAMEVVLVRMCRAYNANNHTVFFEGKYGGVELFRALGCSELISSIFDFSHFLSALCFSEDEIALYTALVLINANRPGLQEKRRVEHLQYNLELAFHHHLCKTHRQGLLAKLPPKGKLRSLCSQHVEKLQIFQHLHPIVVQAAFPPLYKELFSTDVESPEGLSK
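Drosophila Schneider cells stably carrying a metallothionein-driven Gal4 DBD–ROR gamma fusion and a UAS-Photinus luciferase reporter were exposed to compound for 1 hr, then induced with copper sulfate (700 uM final) for 20 hr at ambient temperature before luminescence reading.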
HepG2 viability: qHTS for Inhibitors of TGF-b: Cytotox Counterscreen; 0.76% of 410,000 active; Potency, µM (series often up to 46.1 µM), for inactives: top-dose activity change, negative = cytotoxicity, usual class: cytotoxic; AID 588856, 2011; HepG2 CAGA-GFP viability, ATP luminescence, 18 h
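HepG2 CAGA-GFP cells (1000/well, DMEM with 1% FBS) received compound, then TGF-beta at 500 pg/mL final, and were incubated 18 hours at 37 degrees C. Viability was read by CellTiter-Glo luminescence. Media-only wells were set as complete cell-killing and DMSO as no toxicity.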
ATXN2 expr inh: Primary qHTS for Inhibitors of ATXN expression; HEK-293 ATXN2-luciferase reporter, luminescence, 24 h; Potency, µM (titrated, usually from 57 µM), for inactives: at the highest dose activity change, negative = inhibition, most hits filed as inhibitors; 0.72% of 360,000 active; note: % is set by controls: 0 for no effect and ±100 for the full control effect; nearly all actives have a fitted effect of over 55% in size
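ATXN2-luciferase reporter cells (luciferase flanked by upstream and downstream ATXN2 gene portions) were treated 24 h at 37 °C with compounds at up to 57 uM. SteadyGlo luminescence gave expression; GF-AFC fluorescence gave viability.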
S2 tox: Viability Counterscreen for Primary qHTS for Inhibitors of ATXN expression | S2 cells (HEK-293 line with an ATXN2-luciferase reporter) viability, CellTiter-Fluor protease fluorescence, 24 h | AID 651635, 2014 | 0.49% of 400,000 active | Potency, µM (highest dose often 56.7 µM), actives largely listed as cytotoxic; note: nearly all actives have a fitted effect of over 40% in size
VP16 counter: VP16 counterscreen qHTS for inhibitors of ROR gamma transcriptional activity | Drosophila S2 Gal4-VP16 UAS-luciferase, luminescence, 20 h | Potency, µM (series often up to 53.6 µM), without a hit: at the top dose activity, negative = inhibition, usual class: inhibitors | 3.5% of 310,000 active;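 note: Gal4-VP16 expression switched on by copper sulfate through the metallothionein promoter; % is set by controls: 0 for no effect and ±100 for the full control effect; nearly all actives have a fitted effect of over 50% in size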
TGFb SMAD3 inh: qHTS for Inhibitors of TGF-b; HepG2 CAGA-GFP TGF-b/SMAD3 reporter, GFP fluorescence, 18 h; TGF-beta stimulated, 500 pg/mL final; Potency, µM (highest dose often 46.1 µM), for the others: top-dose activity, negative = inhibition, most hits filed as inhibitors; 1.2% of 410,000 active; note: % is set by controls: 0 for no effect and ±100 for the full control effect; nearly all actives have a fitted effect of over 65% in size
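Per well, imaged GFP fluorescence of HEPG2 CAGA-GFP cells gives the signal; cells get compound, then TGF-beta (500 pg/mL final), 18 h at 37 degrees C; %Activity versus -TGF-beta and +DMSO controls.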
Active calls of the source: *; i = inactive; ? = inconclusive; · = no result shown; [ ] = another dose, or the depositor's remark. Most compounds without a hit are left out; they make up all but 6.1% or so of the library. Calls come from the whole dose curve; as a rule, active = well fitted curve in the direction sought with a large enough effect; inconclusive = small, poorly fitted or top-dose-only effect, or another doubt; inactive = no such curve, though single readings can be large; an effect the other way counts as inactive or inconclusive. Potency is the fitted concentration of half-maximal effect.

SMILES | RORgamma inh | HepG2 viability | ATXN2 expr inh | S2 tox | VP16 counter | TGFb SMAD3 inh
COc1ccc(-c2nn(-c3ccccc3)cc2C(=O)OCC(=O)c2ccc(C)c([N+](=O)[O-])c2)cc1 | ? | -26% | · | i | 18µM* | ?
COc1ccc(NC(=S)NC(=O)CC(C)C)c(OC)c1 | ? | 1% | -1% | i | ? | 0%
COc1ccc(N(C(=O)c2ccco2)C(C(=O)NC2CCCCC2)c2cccs2)cc1OC (stereo not given) | ? | 1% | 1% | ? | -3% | -3%
CCn1cc(C(=O)Nc2cccc(Cl)c2)c2cc(OC)c(OC)cc2c1=O | · | -16% | ? | ? | · | ?
COc1cc2c(cc1NC(=S)NC(=O)/C=C/c1ccc(OC)c(OC)c1)oc1ccccc12 | -15% | -6% | -30%[11.3 µM] | i | -2% | 12%
CCc1cc(=O)oc2c(C)c(OS(C)(=O)=O)ccc12 | · | -4% | 2% | i | · | -7%
O=C(/C=C/c1ccc(-c2ccccc2[N+](=O)[O-])o1)c1ccc(Br)cc1 | 2% | -19% | ? | i | 2%[0.365 µM] | -17%
Nc1nonc1-n1nnc(C(=O)N/N=C/c2cccs2)c1CSc1ccccc1 | ? | -6% | -3% | i | 5µM* | 3%
COc1ccc(C)cc1-n1nnnc1SC/C(O)=C(\C#N)c1nc2ccccc2[nH]1 | 13µM* | -32% | -1% | i | ? | 8%
O=C(N/N=C/c1cn(Cc2ccccc2)c2ccccc12)c1cccnc1 | 7.1µM* | -37% | ? | i | 8.9µM* | 2.8µM*
Cc1cc(-n2c(=O)[nH]c(=O)n(C)c2=O)ccc1Oc1ccc(S(=O)(=O)C(F)(F)F)cc1 | · | · | · | i | · | ·
S=c1[nH]nc(-c2ccco2)n1/N=C/c1ccc(Cl)c(Cl)c1 | 5.6µM* | -3% | -11% | i | 5.6µM* | -3%
O=C1C=C(Nc2ccccc2O)c2ccccc2C1=O | ? | 2.5µM* | 14µM* | ? | 10µM* | 1.8µM*
Cc1cccc(C)c1NC(=S)NC(=O)c1cccc(Cl)c1 | · | -3% | 17% | i | · | 3%
COc1c(O)cc2oc(-c3ccc(O)cc3)cc(=O)c2c1O | ? | -17% | 17% | ? | ? | -13%
COC(=O)c1nc(NC(=S)NC(=O)c2cccs2)sc1C | 4µM* | -12% | 17% | i | 4.5µM* | 12%
O=C(COC(=O)c1ccc2ccccc2n1)Nc1cccc(S(=O)(=O)NC2=NCCCCC2)c1 | 26% | -75% | · | i | 0% | -2%
CN1CCN(c2ccc(S(=O)(=O)N3CCCCC3)cc2NC(=O)/C=C/c2ccc(Cl)c([N+](=O)[O-])c2)CC1 | · | -97% | 22µM* | ? | · | ?
NC(=O)C1CCN(C(=O)c2ccc(NC(=O)c3nsc4ccccc34)cc2)CC1 | · | -24% | -18% | i | · | 2%
Cc1ccc(CN2C[C@H](Sc3ccccn3)C[C@H]2C(=O)Nc2ccc3sc(C)nc3c2)s1 | · | · | · | i | · | ·
O=C(O)c1cccc(NC(=S)NC(=O)c2ccc(-c3ccccc3)cc2)c1 | 8% | 0% | 35% | i | -21% | 7%
C/C(CCC(C)C)=N\NC(=S)Nc1cc(S(=O)(=O)N2CCOCC2)ccc1N1CCOCC1 | 11µM* | -47% | -8% | i | ? | ?
O=C(CNc1ccccc1)N/N=C/c1ccc2c(c1)OCO2 | 35% | 7% | · | ? | 5% | -6%
O=C(NNC(=O)c1ccccc1O)c1ccc(Br)cc1 | 11µM* | -29% | -7% | i | 20µM* | 0%
COC(=O)N/N=C/c1cn(CCOc2ccccc2OC)c2ccccc12 | 29% | -21% | -2% | i | 10% | 0%
COc1cccc(C(=O)NC(=S)Nc2nnn(C)n2)c1 | 8.9µM* | 3% | 7% | i | 11µM* | ?
Cc1c(-c2nsc(NC(=O)c3ccc(Cl)cc3)n2)nnn1-c1ccc(C(C)C)cc1 | · | -54% | · | · | · | ?
